# Assay outcomes (PubChem)
# This is one part of a sample in which hits are shown more often than they occur.
# ID4 binder: binders of human ID4 protein; P47928; small molecule microarray, Flag-ID4 binding, fluorescence F/B; calls only; 1.2% of 31,000 active; call rule not given here;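 further: a binder raises fluorescence above local background on the spot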
# STK33 kin inh: human STK33 kinase inhibition; AID 2322; ADP-Glo luminescence, MBP substrate; 0.44% of 27,000 active; inhibition, % at 12.5 µM; in the data active means inhibition above about 20%
# Active calls of the source: *; i = inactive; / = not tested or not shown; + = active, no number.
SMILES,ID4 binder,STK33 kin inh
Cc1c(C(=O)c2cccc3ccccc23)c2cccc3c2n1[C@@H](CN1CCOCC1)CO3,+,/
CCC(C)[C@H]1C(=O)O[C@H](C(C)C)C(=O)N(C)[C@@H](C(C)CC)C(=O)O[C@H](C(C)C)C(=O)N(C)[C@@H](C(C)CC)C(=O)O[C@H](C(C)C)C(=O)N1C (stereo not given in full),/,-3.1
C[C@H]1O[C@@H](O[C@H]2C[C@@H](O)[C@]3(CO)C4C(CC[C@]3(O)C2)[C@@]2(O)CC[C@H](C3=CC(=O)OC3)[C@@]2(C)C[C@H]4O)[C@@H](O)[C@@H](O)[C@H]1O (stereo not given in full),i,0.5
